Experimental data published in the supplement of paper PMC10849652.
About 7,900 targets were measured; listed, in parts, are those with a hit and a random draw of the rest. About 0.6% of all pairs of compound and target were hits.

compound: Cc1nc(Nc2ncc(C(=O)Nc3c(C)cccc3Cl)s2)cc(N2CCN(CCO)CC2)n1 [dasatinib]; test: log2 fold change, soluble protein after heating vs DMSO (PISA); higher = thermal stabilisation; K562 cells, 10 uM, 30 min; active = over 0.2 and 3.5 SD of the protein, either way, in both replicates (recomputed)
How it was run: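 Values are thermal stability changes relative to control samples and are taken from duplicates. They are stated as log2 fold changes. Before quantification by TMTpro 16plex LC-MS/MS with equalised channel sums, K562 cells at 2×10^6 cells/mL were treated with 10 μM compound for 30 min, heated in aliquots for 3 min across 48°C-58°C, pooled, extracted in PBS with 0.5% NP-40 at 4°C, and centrifuged at 21,000xg for 90 min to give the soluble supernatant.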

MTHFD1, A0A384N5Y3, sequence (A0A384N5Y3 whole entry, looked up): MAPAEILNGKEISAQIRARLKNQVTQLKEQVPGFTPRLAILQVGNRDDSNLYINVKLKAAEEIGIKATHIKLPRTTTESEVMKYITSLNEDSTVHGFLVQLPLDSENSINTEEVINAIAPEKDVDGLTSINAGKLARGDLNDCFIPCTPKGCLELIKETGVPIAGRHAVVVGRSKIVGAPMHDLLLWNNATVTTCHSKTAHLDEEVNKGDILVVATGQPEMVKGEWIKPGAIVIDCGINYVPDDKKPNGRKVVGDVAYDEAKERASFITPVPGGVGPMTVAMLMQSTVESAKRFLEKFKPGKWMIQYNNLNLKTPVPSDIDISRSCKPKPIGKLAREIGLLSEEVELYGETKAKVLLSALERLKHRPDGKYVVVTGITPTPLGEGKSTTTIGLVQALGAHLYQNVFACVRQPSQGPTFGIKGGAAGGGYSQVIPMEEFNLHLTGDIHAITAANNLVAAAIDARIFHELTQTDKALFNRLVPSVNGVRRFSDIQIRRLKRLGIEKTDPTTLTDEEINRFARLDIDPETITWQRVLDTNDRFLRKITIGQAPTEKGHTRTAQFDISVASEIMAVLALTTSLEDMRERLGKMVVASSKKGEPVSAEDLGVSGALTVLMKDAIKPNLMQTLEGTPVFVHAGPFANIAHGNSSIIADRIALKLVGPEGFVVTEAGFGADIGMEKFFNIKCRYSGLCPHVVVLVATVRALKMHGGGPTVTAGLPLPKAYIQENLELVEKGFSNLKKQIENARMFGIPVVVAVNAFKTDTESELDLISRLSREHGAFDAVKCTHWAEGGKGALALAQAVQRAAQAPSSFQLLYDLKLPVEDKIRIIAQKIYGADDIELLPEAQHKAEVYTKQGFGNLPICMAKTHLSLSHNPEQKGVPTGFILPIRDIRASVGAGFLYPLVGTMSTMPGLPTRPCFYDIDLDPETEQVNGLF
UniProt Q9Y314, sequence (Q9Y314 whole entry, looked up): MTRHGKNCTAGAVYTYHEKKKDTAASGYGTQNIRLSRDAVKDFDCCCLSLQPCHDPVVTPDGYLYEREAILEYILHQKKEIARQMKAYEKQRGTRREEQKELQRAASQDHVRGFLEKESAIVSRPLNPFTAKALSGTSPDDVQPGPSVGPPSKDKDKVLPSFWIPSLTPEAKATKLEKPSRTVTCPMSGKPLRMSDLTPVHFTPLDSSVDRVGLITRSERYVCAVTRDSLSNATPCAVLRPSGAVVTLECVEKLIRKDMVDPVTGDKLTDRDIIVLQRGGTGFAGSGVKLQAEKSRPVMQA
UniProt Q9BUB5, sequence (Q9BUB5 whole entry, looked up): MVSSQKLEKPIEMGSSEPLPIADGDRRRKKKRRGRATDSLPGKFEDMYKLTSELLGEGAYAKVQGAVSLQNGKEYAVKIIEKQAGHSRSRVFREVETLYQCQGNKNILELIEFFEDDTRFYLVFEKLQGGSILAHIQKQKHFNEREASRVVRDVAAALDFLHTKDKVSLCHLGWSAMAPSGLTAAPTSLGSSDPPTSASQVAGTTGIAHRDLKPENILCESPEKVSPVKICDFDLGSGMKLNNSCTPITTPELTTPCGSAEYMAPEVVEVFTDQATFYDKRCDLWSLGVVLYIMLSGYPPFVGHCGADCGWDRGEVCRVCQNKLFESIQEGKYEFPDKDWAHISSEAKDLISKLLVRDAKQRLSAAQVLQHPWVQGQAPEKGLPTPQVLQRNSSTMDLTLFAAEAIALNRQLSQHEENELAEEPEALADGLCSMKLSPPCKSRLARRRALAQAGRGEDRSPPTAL
UniProt P22059, sequence (P22059 whole entry, looked up): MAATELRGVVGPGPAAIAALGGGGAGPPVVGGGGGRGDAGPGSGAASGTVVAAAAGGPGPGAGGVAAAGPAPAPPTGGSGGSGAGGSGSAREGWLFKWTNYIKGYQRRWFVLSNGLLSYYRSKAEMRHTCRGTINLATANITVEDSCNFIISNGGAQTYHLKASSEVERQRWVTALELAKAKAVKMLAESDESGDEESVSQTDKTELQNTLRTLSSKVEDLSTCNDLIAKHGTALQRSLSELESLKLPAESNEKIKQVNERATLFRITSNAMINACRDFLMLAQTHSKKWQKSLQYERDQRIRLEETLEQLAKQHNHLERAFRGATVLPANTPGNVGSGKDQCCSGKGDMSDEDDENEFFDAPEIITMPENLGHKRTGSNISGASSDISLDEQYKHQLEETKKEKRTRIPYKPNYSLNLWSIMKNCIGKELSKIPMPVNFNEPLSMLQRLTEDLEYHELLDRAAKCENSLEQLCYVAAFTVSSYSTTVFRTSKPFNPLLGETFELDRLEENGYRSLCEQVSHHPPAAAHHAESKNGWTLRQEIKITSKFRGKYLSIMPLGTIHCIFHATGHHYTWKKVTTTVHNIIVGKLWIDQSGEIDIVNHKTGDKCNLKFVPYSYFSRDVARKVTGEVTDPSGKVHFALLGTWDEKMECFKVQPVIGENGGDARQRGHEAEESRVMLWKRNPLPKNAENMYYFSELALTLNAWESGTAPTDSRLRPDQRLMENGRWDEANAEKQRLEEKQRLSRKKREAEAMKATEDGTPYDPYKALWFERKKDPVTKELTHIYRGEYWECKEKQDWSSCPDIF
UniProt Q9BZF1, sequence (Q9BZF1 whole entry, looked up): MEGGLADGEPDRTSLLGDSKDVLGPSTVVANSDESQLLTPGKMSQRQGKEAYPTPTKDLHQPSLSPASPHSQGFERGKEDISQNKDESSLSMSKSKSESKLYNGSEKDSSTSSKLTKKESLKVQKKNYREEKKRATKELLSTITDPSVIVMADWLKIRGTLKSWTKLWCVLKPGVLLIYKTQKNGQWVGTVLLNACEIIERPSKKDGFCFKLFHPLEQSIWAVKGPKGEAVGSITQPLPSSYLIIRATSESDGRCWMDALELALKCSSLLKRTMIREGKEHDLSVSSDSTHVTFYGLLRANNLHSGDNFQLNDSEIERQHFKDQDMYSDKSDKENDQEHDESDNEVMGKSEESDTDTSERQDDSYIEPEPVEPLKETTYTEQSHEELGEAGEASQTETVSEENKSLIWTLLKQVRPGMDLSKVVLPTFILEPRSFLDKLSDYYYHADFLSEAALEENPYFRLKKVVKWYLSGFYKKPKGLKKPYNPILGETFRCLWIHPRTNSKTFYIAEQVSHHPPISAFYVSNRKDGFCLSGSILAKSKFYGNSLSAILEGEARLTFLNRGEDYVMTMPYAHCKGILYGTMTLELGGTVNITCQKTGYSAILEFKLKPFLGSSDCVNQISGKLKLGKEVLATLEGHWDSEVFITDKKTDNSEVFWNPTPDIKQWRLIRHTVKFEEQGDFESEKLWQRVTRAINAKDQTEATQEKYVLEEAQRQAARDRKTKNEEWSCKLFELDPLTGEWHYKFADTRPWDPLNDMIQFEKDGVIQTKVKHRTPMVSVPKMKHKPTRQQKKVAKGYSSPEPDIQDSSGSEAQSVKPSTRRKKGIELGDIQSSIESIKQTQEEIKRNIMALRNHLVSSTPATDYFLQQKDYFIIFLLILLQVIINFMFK
UniProt Q9HAN9, sequence (Q9HAN9 whole entry, looked up): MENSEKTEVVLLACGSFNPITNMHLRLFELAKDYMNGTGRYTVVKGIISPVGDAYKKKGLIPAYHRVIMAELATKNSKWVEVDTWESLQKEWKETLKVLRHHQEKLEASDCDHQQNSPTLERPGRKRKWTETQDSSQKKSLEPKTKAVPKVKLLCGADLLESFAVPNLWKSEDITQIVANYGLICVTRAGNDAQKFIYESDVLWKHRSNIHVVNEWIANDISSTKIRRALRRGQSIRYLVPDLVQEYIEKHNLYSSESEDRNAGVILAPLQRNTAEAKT
UniProt P15559, sequence (P15559 whole entry, looked up): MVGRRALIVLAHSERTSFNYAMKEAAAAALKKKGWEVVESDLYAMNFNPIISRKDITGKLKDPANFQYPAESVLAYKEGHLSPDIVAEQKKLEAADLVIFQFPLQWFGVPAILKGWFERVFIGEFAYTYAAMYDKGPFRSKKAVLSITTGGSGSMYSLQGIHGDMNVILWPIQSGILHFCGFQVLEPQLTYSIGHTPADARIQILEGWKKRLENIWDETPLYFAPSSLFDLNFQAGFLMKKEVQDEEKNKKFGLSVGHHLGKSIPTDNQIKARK
UniProt P56556, sequence (P56556 whole entry, looked up): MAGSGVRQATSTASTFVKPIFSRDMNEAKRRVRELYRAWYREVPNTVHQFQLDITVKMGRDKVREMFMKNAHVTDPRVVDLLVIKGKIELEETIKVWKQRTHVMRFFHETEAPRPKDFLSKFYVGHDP
UniProt O95169, sequence (O95169 whole entry, looked up): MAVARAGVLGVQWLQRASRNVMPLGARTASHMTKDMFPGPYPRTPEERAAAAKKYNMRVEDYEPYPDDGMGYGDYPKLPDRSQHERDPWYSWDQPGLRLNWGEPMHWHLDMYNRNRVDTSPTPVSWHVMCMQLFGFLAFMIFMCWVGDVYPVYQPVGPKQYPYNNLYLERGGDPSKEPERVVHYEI
UniProt P49116, sequence (P49116 whole entry, looked up): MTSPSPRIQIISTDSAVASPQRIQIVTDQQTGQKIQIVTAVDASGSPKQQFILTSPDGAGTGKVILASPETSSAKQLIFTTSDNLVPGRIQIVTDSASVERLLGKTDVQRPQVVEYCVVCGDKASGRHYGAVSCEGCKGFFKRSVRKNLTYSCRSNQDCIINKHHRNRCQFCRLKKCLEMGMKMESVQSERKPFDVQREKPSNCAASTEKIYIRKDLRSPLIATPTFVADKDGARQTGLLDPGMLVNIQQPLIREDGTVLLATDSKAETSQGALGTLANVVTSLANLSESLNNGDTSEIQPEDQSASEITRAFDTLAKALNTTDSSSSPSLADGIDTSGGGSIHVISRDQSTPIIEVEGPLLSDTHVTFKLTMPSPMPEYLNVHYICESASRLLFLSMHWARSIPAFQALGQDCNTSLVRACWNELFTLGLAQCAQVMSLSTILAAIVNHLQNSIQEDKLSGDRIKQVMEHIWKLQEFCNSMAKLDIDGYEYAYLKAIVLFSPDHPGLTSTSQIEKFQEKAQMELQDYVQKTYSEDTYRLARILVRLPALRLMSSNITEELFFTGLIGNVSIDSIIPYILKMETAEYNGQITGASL

log2 fold change, inactive:
NFATC2 (UniProt Q13469) -0.213
MRPS18B (UniProt Q9Y676) -0.024
PACS1 (UniProt Q6VY07) 0.018
NUP205 (UniProt Q92621) -0.133
NA, A0A0B4J2A0 -0.111
OSBP (UniProt P22059) -0.08
MKNK1 (UniProt Q9BUB5) -0.115
NMNAT1 (UniProt Q9HAN9) 0.159
MRPS25 (UniProt P82663) -0.105
NME1 isoform 2 (UniProt P15531) -0.286
MRPL47 (UniProt Q9HD33) 0.016
NDUFA12 (UniProt Q9UI09) -0.107
MOV10 (UniProt Q9HCE1) 0.111
MTHFD1, A0A384N5Y3 -0.153
MRPS5 (UniProt P82675) -0.073
NFATC2IP (UniProt Q8NCF5) -0.096
NOL11 (UniProt Q9H8H0) 0.017
NDUFA6 (UniProt P56556) -0.088
OSBPL8 (UniProt Q9BZF1) 0.066
NOSIP (UniProt Q9Y314) -0.229
NR2C2 isoform 2 (UniProt P49116) -0.026
NDUFB8 (UniProt O95169) 0.056
NQO1 (UniProt P15559) -0.033
